Assay outcomes from PubChem.
SKKanGAS inh: inhibitors of SKKanGAS S. pyogenes growth in kanamycin (SK-promoter or general growth effect). 300,000 tested, 1.3% active. BacTiter-Glo, 6 h. inhibition, % at 7.5 µM. AID 1662;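 active means mean replicate score, as percent of positive control median, at least 50; inconclusive means mean below 50 but one replicate at or above 50; inactive means mean and every replicate below 50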;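 further: strain carries kanamycin resistance gene driven by streptokinase promoter and grows in 40 µg/ml kanamycin; loss of luminescence reflects streptokinase promoter inhibition or plain growth inhibition; 0% = median of DMSO wells and 100% = positive control at its reference dose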
Mdm2 MdmX PPI: human Mdm2/MdmX binding inhibition. SaOS-2 split-luciferase Mdm2/MdmX complementation, luminescence. inhibition, % at 8 µM. 330,000 tested, 3% active;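 active means inhibition of at least 50% at 8 µM in the primary screen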
GRIN3A LBD mod: modulates the human NR3A ligand-binding domain | AID 1259313 | 340,000 tested, 2.5% active | NR3A LBD differential scanning fluorimetry, Tm shift; 0% = protein alone, 100% = glycine-bound protein | Tm shift relative to glycine control, % at 25 µM;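 active means melting temperature shift of at least 10% of the positive control shift, at one fixed dose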
Beta cell apopt: beta cell apoptosis inhibition | INS-1E cytokine-induced death, ATP luminescence, 48 h; percent of positive-control rescue, neutral wells zero | protection from apoptosis, % (test concentration not listed) | 300,000 tested, 0.8% active;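 active means Every replicate reaches about 75%, or at least half do and their mean reaches it too, limit read from the data; inconclusive means At least half of replicates reach the limit but their mean does not; inactive means Under half of replicates reach the limit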;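 further: 0% = cytokine-treated negative control wells and 100% = positive control rescue; higher means more ATP so stronger rescue from cytokine killing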
MPTP block: inhibitors of mitochondrial permeability transition pore; 360,000 tested, 1.4% active; inhibition, % at 10 µM; isolated mouse mitochondria, Ca2+ swelling absorbance, 30 min;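 active means inhibition of 50% or more, scaled per plate between neutral and stimulator controls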;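 further: 0% = DMSO wells given calcium and 100% = 1 mM EGTA wells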
CSC inhib: blocks cancer stem cells; cancer stem cell-like cells viability, luminescence; 300,000 tested, 1.1% active; inhibition, % at 7.5 µM; in the data active means inhibition above about 75%; inconclusive means no clear call, values can overlap the other calls; tested in HMLE shEcad cells
Mdm2-MdmX conf: confirmation of human Mdm2/MdmX interaction inhibitors; shares compounds with Mdm2 MdmX PPI; Mdm2-MdmX binding, luminescent assay; inhibition, % at 8 µM; 10,000 tested, 55% active; in the data active means inhibition above about 40%
Full FLuc ctr: inhibits full-length luciferase, flagging false Mdm2/MdmX hits | shares compounds with Mdm2 MdmX PPI | SaOS-2 full-length luciferase counterscreen, luminescence | inhibition, % at 8 µM | 6,200 tested, 77% active | AID 504607;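 active means mean inhibition at 8 µM reaching about 37%, which flags the compound as non-specific, limit read from the data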;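 further: p53-null SaOS-2 cells with luciferase driven by a doxycycline-inducible promoter; compound on cells about two nights before reading with doxycycline added after day one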
Numbers without * were called inactive; u = inconclusive; x = no result given. A selection: hits, their analogues and other compounds. The true share with any hit is near 6.9%.

SMILES | SKKanGAS inh | Mdm2 MdmX PPI | GRIN3A LBD mod | Beta cell apopt | MPTP block | CSC inhib | Mdm2-MdmX conf | Full FLuc ctr
O=C(NNc1cccc(Cl)c1)c1cccnc1Oc1ccccc1 | 36 | 14 | -1 | -4 | 2 | 73 | x | x
CCN1C(=O)c2cccc3c(S(=O)(=O)Nc4ccccc4OC)ccc1c23 | -6 | 56* | 2 | 1 | 17 | x | 43* | 79*
O=C(Cc1cccs1)N1CCN(S(=O)(=O)c2cccc([N+](=O)[O-])c2)CC1 | 0 | -25 | 1 | -2 | 0 | -11 | x | x
COc1ccc(N(CC(=O)NCCC2=CCCCC2)S(=O)(=O)c2ccccc2)c(OC)c1 | -7 | 27 | 0 | 9 | -1 | -4 | x | x
Cn1c(SCC(=O)NCc2ccc(F)cc2)nc2c([nH]c3ccccc32)c1=O | -5 | 75* | x | -1 | x | 6 | -8 | x
Cc1ccc(C)c(N(CC(=O)NCc2ccco2)C(=O)CNS(=O)(=O)c2ccccc2)c1 | -4 | 5 | 1 | 0 | -1 | -1 | x | x
COc1cc(C#Cc2c(-c3cncn3C)n(C)c3ccc(Br)cc23)cc(OC)c1 | x | 75* | -8 | 3 | 0 | x | -3 | x
Nc1ccc(-c2cc3ccccc3oc2=O)cc1 | -3 | 52* | 1 | x | -2 | 4 | 30 | 45*
COC(=O)C1=C(C)N(Cc2ccccc2)C(=NCc2ccccc2)N[C@H]1c1cccc(C(F)(F)F)c1 | x | 98* | -5 | 113* | 1 | 122* | 36 | x
O=C(CNC(=O)c1ccco1)OCC(=O)c1ccc([N+](=O)[O-])cc1 | 3 | 25 | 1 | 1 | -1 | -1 | x | x
Cc1ccc(OCCn2cnc3c(N)ncnc32)cc1 | -3 | 72* | -1 | 4 | 0 | -32 | 11 | x
Cc1ccc(C(=O)CN2C(=O)c3ccccc3S2(=O)=O)cc1 | 29 | 98* | 0 | -2 | 1 | 0 | 96* | 23
COC(=O)C1=C(C)N(CCc2ccccc2)C(=O)C1(NS(=O)(=O)c1ccc(NC(C)=O)cc1)C(F)(F)F (centres undefined) | 0 | 65* | 0 | -1 | -2 | 17 | 32 | 59*
Cc1ccc(-c2cc(-c3ccccc3)c3c(N)c(S(C)(=O)=O)sc3n2)cc1 | 10 | -5 | 0 | 2 | 1 | x | x | x
COc1cc(OC)c2c(-c3cccc(-c4ccc(OC)c(OC)c4)c3)cc(=O)oc2c1 | x | 63* | 1 | x | 0 | x | 52* | 86*
COc1ccccc1NS(=O)(=O)c1cc(NC(=O)c2cccs2)ccc1N1CCCC1 | 9 | -7 | 8 | 38 | 6 | 5 | x | x
O=C(c1ccc2c(c1)[nH]c(=S)n1c3ccccc3nc21)N1CCN(c2cccc(Cl)c2)CC1 | 32 | 85* | 4 | 82* | 0 | 21 | 5 | x
O=C1C=C(N2CCOCC2)c2ccccc2C1=O | 34 | 74* | 3 | 104* | 4 | 21 | 20 | x
CCC[C@H](CN[C@@H](CNC)[C@H](C)CC)NCCc1cc(C(F)(F)F)cc(C(F)(F)F)c1 | 51* | 97* | 4 | 17 | 10 | 59 | 100* | 52*
CCn1c(SCC(=O)Nc2cccc(NC(C)=O)c2)nc2c([nH]c3ccccc32)c1=O | 18 | 78* | -7 | x | 1 | -8 | 31 | x
O=C(CSc1nc2ccccc2[nH]1)NC1CCCc2ccccc21 (centres undefined) | 4 | 44 | -4 | x | 0 | 3 | x | x
CCn1cc(C(=O)NCCCOC)c(=O)c2cc(S(=O)(=O)N3CCCC3)ccc21 | -2 | 28 | -1 | 1 | 1 | -8 | x | x
COc1ccc(NS(=O)(=O)c2ccc3c(c2)N(C(C)=O)CCO3)c(OC)c1 | 0 | -1 | -2 | -3 | 0 | 0 | x | x
CCCCCc1cc(=O)oc2c(C(CCN3CCCC(C)C3)c3ccc4c(c3)OCO4)c(OC)cc(OC)c12 (centres undefined) | 8 | 79* | -3 | 67 | 2 | 108* | 38 | 66*
COc1ccccc1/C=C/C=C1\Oc2c(ccc(O)c2CN(C)C)C1=O | 3 | 61* | -1 | -9 | 3 | 1 | 43* | 44*
SMILES | SKKanGAS inh | Mdm2 MdmX PPI | GRIN3A LBD mod | Beta cell apopt | MPTP block | CSC inhib | Mdm2-MdmX conf | Full FLuc ctr
CC(C)CCN1CCN(Cc2coc3ccccc3c2=O)CC1CCO (centres undefined) | -3 | 8 | 0 | -2 | 1 | -4 | x | x
COC(=O)C1=CN(c2ccccc2OC)C(N)=C(C#N)C1c1cccc([N+](=O)[O-])c1 (centres undefined) | x | x | x | x | 0 | x | x | x
COc1ccc(C2NN=C(c3ccc(C)cc3)S2)cc1 (centres undefined) | -7 | x | -14 | 2 | -1 | -8 | x | x
COc1ccc2c(c1O)C(=O)c1ccccc1C2=O | 4 | -3 | x | -2 | x | 7 | x | x
Cc1ccc2[nH]c(=O)c(COC(=O)c3cccs3)cc2c1 | -8 | 51* | -2 | 0 | 0 | x | 9 | x
Cc1nn(Cc2ccccc2Cl)c(C)c1C(=O)Nc1nnc(C2CC2)s1 | 6 | 79* | 3 | x | -1 | 53 | 7 | x
CCCCn1c(=O)[nH]c(=O)c2c1nc(-c1ccc(-c3ccc(F)cc3)o1)n2C | 13 | 74* | -1 | -4 | x | -19 | 10 | x
CSc1ccccc1NC(=O)Nc1cccc(Cl)c1Cl | 9 | 23 | -1 | 2 | 17 | -9 | x | x
CCCCNC(=S)NCc1ccc2[nH]c3c(c2c1)CCCC3 | -1 | -4 | -6 | -4 | 1 | 11 | x | x
CCOc1ccccc1CNS(=O)(=O)c1cnc[nH]1 | -2 | -1 | 0 | -7 | 1 | -9 | x | x
CC(=O)Nc1ccc(C(=O)OCC(=O)N(c2ccccc2)C2CCS(=O)(=O)C2)cc1 (centres undefined) | x | 2 | -1 | 1 | -1 | x | x | x
COc1ccc(N(Cc2ccccc2)S(=O)(=O)c2cccc(C(=O)Nc3ccccn3)c2)cc1 | x | 57* | 0 | 6 | -1 | x | 11 | x
COc1cc(OC)c2c(-c3cccc(-c4ccc(F)c(Cl)c4)c3)cc(=O)oc2c1 | x | 72* | -11 | x | 1 | x | 61* | 43*
O=C(NNC(=O)c1ccncc1)Nc1ccc(Cl)cc1 | x | x | -1 | x | 22 | x | x | x
CSc1cc(-c2ccccc2)n(Cc2c(Cl)cccc2Cl)c(=O)c1C#N | 0 | 66* | 1 | 2 | 0 | 59 | 51* | 69*
Cc1ccccc1-c1nc(C(=O)NCC2CCCO2)cc2c1[nH]c1ccccc12 (centres undefined) | 22 | 57* | -4 | 35 | -3 | -12 | 28 | x
COc1ccc(/C=C/C(=O)c2ccc3c(c2)OCO3)cc1OC | x | 20 | 1 | -10 | -1 | 19 | x | x
